Screens as filed in PubChem.
CD40 NFkB inh: CD40 pathway inhibition in BL2 cells. BL2 NF-kB luciferase reporter, CD40L-induced, 4 h. inhibition, % at 10 µM. hit rate 0.94% among 83,000. AID 1053188;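 active = mean inhibition of at least 50% with a set share of replicates also reaching that level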
Numbers stand for hits; n = inactive; [ ] = another dose, or the depositor's remark. Shown is part of a subset that was picked to be rich in hits.

SMILES	CD40 NFkB inh
O=C(c1ccc(-c2ccc(Cl)cc2)o1)N1CCN(c2ccc([N+](=O)[O-])cc2Cl)CC1	49
O=C(CCN1CCCCC1)NCC[C@@H]1CC[C@@H](NS(=O)(=O)c2cccc(Cl)c2)[C@H](CO)O1	n
Cc1ccc(S(=O)(=O)N(C)C[C@H]2OCCCC[C@H](C)Oc3ccc(NS(=O)(=O)c4ccc(Cl)cc4)cc3C(=O)N([C@@H](C)CO)C[C@@H]2C)cc1	n
Oc1ccc(CN2CCCc3ccccc32)c2cccnc12	n
COc1ccc(-c2c[n+](CC(=O)OC3CC(C)CCC3C(C)C)c3n2CCC3)cc1 (centres undefined)	79
C[C@@H]1CN([C@H](C)CO)C(=O)c2c(c3ccccc3n2C)-c2ccccc2CO[C@@H]1CN(C)C(=O)c1ccncc1	n
CCCC(=O)Nc1ccc2c(c1)OC[C@@H](C)NC[C@@H](C)[C@@H](OC)CN(C)C2=O	n
CN1C(=O)c2cc(NC(=O)c3cccc(C(F)(F)F)c3)ccc2OC[C@H]2O[C@H](CC(=O)NCCN3CCCC3)CC[C@H]21	n
COc1ccc(S(=O)(=O)N(C)C[C@H]2OCc3ccccc3-c3c(n(C)c4ccccc34)C(=O)N([C@H](C)CO)C[C@@H]2C)cc1	n
O=C(CC(F)(F)F)N1C[C@H]2[C@@H](c3ccccc31)[C@H](CO)N2C(=O)CN1CCOCC1	n
O=C(NCC(F)(F)F)[C@H]1[C@H](CO)[C@H]2Cn3c(ccc(-c4cccnc4)c3=O)[C@@H]1N2Cc1ccccc1	n
O=S(=O)(Nc1ccc(-c2nc3ccccc3o2)cc1)c1ccccc1	n
O=C(Cc1cccc([N+](=O)[O-])c1)Nc1ccccc1	n
C[C@H](CO)N1C[C@H](C)[C@H](CN(C)Cc2ccc(O)cc2)OCc2cn(nn2)CCCC1=O	n
Cc1cnc(NC(=O)c2cc3ccccc3o2)s1	56
CC(C)(C)C(=O)COC(=O)c1ccc(N)c([N+](=O)[O-])c1	n
CC(=O)c1cccc(NC(=O)/C=C/c2ccc(S(=O)(=O)N3CCOCC3)cc2)c1	n
Cc1ccc(S(=O)(=O)C=CS(=O)(=O)c2ccc(C)cc2)cc1	101
COc1cccc(C#Cc2ccc([C@@H]3[C@@H](C#N)N(C(=O)c4ccccn4)[C@@H]3CO)cc2)c1	n
COc1ccccc1CN(C)C[C@H]1OCc2ccccc2-c2ccccc2C(=O)N([C@@H](C)CO)C[C@H]1C	n
CC(C)Cc1ccc(C(C)/C=C2/CCC(CN3CCCCC3)C2=O)cc1 (centres undefined)	66
O=C(c1cccc(F)c1)N1C[C@H]2[C@@H](c3ccccc31)[C@H](CO)N2C(=O)C1CCOCC1	n
COc1ccc(OC(=O)N(C)C[C@H]2OCc3ccccc3-c3ccccc3C(=O)N([C@@H](C)CO)C[C@H]2C)cc1	n
CCSc1nc2c([nH]1)c(=O)n(C)c(=S)n2C	n
O=C(N1CCN(CCO)CC1)N1c2ccccc2CCc2ccccc21	n
SMILES	CD40 NFkB inh
Cc1csc(NC(=O)c2ccc(N3CCCC3=O)cc2)n1	92
C[C@H](NC(=O)N(C)C[C@H]1OCc2ccccc2-c2ccccc2C(=O)N([C@@H](C)CO)C[C@H]1C)c1ccccc1	n
COc1cccc(/C=N/Nc2ccc(C(=O)O)cc2)c1O	96
C[C@@H]1CN([C@H](C)CO)C(=O)c2c(c3ccccc3n2C)-c2ccccc2CO[C@H]1CN(C)S(=O)(=O)c1ccccc1	n
COc1ccc(-c2ccc3n(c2=O)C[C@H]2[C@H](CO)[C@@H](C(=O)NCC4CC4)[C@@H]3N2S(C)(=O)=O)cc1	n
C[C@@H]1CN([C@@H](C)CO)C(=O)c2c(c3ccccc3n2C)-c2ccccc2CO[C@H]1CN(C)S(=O)(=O)c1ccccc1	n
C[C@@H]1CN([C@@H](C)CO)C(=O)c2ccccc2-c2ccccc2CO[C@H]1CN(C)S(C)(=O)=O	n
O=S(=O)(Nc1cccnc1)c1ccc2c(c1)OCCO2	n
C[C@@H]1CN([C@@H](C)CO)C(=O)c2c(c3ccccc3n2C)-c2ccccc2CO[C@H]1CN(C)Cc1ccc(C(=O)O)cc1	n
CN(C)C(=O)c1ccc(-c2ccc(C3[C@@H]4CN(C(=O)CN5CCOCC5)C[C@H]3N4)cc2)cc1 (some centres undefined)	n
CC(=O)Nc1ccccc1OCC(=O)c1ccc2c(c1)OCO2	n
COC(=O)c1cccc(NC(=O)/C=C/c2cccc([N+](=O)[O-])c2)c1	n
CC(=O)Nc1ccc2c(c1)C(=O)N(C)C[C@H](C)[C@@H](CN(C)C(C)=O)O2	n
C[C@@H]1CN([C@@H](C)CO)C(=O)c2c(c3ccccc3n2C)-c2ccccc2CO[C@H]1CN(C)S(=O)(=O)c1ccccc1F	n
O=C(c1ccccn1)N1C[C@@H]2[C@H](c3ccccc31)[C@@H](CO)N2C(=O)Cc1ccccc1	n
COc1ccc(C(=O)C23CC4CC(C2)CC(C(=O)c2ccc(OC)cc2)(C4)C3)cc1	n
O=C(NCCc1ccc2c(c1)OCCO2)c1cccc(S(=O)(=O)N2CCCC2)c1	43
COc1ccccc1-c1ccc([C@H]2[C@H](C#N)N[C@@H]2CO)cc1	n
C[C@H]1CN([C@@H](C)CO)C(=O)c2c(c3ccccc3n2C)-c2ccccc2CO[C@H]1CN(C)S(=O)(=O)c1ccc([N+](=O)[O-])cc1	73[25 µM]
Cc1ccc(-n2cnnn2)c2cccnc12	n
O=C(c1cnccn1)N1CC(=O)N2[C@@H](CO)[C@H](c3ccc(C#CC4CCCC4)cc3)[C@@H]2C1	n
O=C(C1CCCCC1)N1CC[C@@H]2[C@H]1c1cc(Br)ccc1N[C@@H]2CO	n
O=C(C[C@H]1CC[C@H]2[C@@H](COC[C@H](O)CN2S(=O)(=O)c2ccccc2)O1)NCCN1CCCCC1	n
OC(COc1ccc(-c2ccccc2)cc1)CN1CCCCC1 (centres undefined)	n
C[C@H]1CN([C@@H](C)CO)C(=O)c2c(c3ccccc3n2C)-c2ccccc2CO[C@H]1CN(C)S(=O)(=O)c1ccccc1	n
NC(=O)c1ccccc1NS(=O)(=O)c1ccc(S(=O)(=O)N2CCCC2)cc1	n
